Measurements reported in PubChem BioAssay.
Calls of active or inactive are those of the source. Unless noted, how the calls were made is not given here.

Assays:
[1] = anti-His antibody binders, primary screen, artefact control for SMM control protein annotation, biochemical, small-molecule microarray, 635 nm fluorescence (AID 1128); details: anti-His Alexa647 antibody binding, higher = more signal;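 further: score merges feature fluorescence with signal-to-noise for each printed compound spot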
[2] = tested on: Human papillomavirus type 1a E7 protein (residues 1-88); test: HPV1a E7 small-molecule binders, primary screen, biochemical, small-molecule microarray, residues 1-88, 635 nm (AID 1129); details: small-molecule microarray binding, fluorescence 635 nm; higher = more signal
[3] = biological target: Focal adhesion kinase 1 (Homo sapiens) (UniProt Q05397); test: small-molecule microarray binders of FAK, primary screen, biochemical, 635/667 nm fluorescence, BSA, DTT (AID 1130); details: PTK2 binding, 635 nm fluorescence, higher = more signal;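 further: composite of spot emission at 667 nm and signal to noise over triplicate slides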
Sequence of Focal adhesion kinase 1 (Homo sapiens) (Q05397 whole entry, looked up): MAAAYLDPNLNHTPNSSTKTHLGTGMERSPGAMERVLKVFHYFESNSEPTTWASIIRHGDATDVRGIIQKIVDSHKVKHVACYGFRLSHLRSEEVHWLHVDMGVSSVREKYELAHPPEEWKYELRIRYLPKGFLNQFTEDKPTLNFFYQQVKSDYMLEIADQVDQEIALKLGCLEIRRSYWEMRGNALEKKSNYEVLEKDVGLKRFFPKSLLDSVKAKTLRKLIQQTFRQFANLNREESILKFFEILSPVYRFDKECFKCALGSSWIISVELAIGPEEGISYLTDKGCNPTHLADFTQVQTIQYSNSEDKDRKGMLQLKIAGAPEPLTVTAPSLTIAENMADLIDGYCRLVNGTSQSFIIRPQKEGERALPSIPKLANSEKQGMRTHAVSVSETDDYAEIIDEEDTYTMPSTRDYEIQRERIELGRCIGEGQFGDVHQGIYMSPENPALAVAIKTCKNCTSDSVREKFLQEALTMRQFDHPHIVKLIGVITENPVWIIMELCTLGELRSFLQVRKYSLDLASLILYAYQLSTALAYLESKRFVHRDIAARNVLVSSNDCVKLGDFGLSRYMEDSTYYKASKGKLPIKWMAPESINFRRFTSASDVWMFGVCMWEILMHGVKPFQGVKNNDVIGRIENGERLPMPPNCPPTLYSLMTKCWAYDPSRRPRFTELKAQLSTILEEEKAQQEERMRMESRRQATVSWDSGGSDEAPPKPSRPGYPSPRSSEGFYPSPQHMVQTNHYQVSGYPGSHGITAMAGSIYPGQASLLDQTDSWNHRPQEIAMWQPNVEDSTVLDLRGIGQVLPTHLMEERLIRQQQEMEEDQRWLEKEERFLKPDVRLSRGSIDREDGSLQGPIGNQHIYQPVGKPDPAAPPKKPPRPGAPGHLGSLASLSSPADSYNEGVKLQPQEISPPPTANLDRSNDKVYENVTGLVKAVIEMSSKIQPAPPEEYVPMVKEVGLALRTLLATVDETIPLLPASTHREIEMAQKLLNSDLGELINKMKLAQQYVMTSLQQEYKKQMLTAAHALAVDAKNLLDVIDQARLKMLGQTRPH

[4] = tested on: Fibrinogen (Alexa647-labelled); test: fibrinogen binders on compound microarrays, profiling panel, artefact control for SMM control-protein annotation, biochemical, small-molecule microarray, 635/667 nm fluorescence (AID 1131); details: fibrinogen-A647 binding fluorescence, higher = more signal;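 further: z-score merges 667 nm fluorescence with per-spot signal-to-noise over triplicate slides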
[5] = biological target: Follistatin (Homo sapiens) (UniProt P19883); test: follistatin binders on small-molecule microarrays, primary screen, biochemical, small-molecule microarray, 635/667 nm fluorescence (AID 1132); details: FST binding, 635 nm fluorescence, higher = more signal
Sequence of Follistatin (Homo sapiens) (P19883 whole entry, looked up): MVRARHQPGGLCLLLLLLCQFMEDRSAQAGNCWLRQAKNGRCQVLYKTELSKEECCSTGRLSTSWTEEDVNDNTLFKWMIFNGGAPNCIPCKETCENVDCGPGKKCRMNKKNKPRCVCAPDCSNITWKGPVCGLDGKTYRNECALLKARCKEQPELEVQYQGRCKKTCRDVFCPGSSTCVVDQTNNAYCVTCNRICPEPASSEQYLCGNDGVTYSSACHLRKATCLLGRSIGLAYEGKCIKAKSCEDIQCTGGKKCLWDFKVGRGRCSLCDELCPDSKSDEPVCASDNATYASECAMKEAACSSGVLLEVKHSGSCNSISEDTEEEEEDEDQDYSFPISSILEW

[6] = biological target: Fibroblast growth factor 2 (Homo sapiens) (UniProt P09038); test: FGF2 binders on small-molecule microarrays, primary screen, biochemical, small-molecule microarray, 635/667 nm fluorescence (AID 1133); details: small-molecule microarray binding, FGF2, fluorescence 635/667; higher = more signal
Sequence of Fibroblast growth factor 2 (Homo sapiens) (P09038 whole entry, looked up): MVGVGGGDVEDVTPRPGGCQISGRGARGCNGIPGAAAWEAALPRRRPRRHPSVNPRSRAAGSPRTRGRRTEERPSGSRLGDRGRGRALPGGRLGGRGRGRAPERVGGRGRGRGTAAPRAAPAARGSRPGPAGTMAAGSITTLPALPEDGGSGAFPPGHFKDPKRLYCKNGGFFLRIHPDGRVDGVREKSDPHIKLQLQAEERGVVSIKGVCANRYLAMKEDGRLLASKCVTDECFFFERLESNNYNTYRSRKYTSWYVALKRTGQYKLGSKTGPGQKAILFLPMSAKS

[7] = mitochondrial membrane potential change in A549 cells, profiling panel, cell-based, JC-1 fluorescence, basal, 24 h, 100 nL (AID 1138); details: higher = more signal;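 further: A549 lung adenocarcinoma cells under basal conditions with no added stimulus; test concentration not given here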
Lefty1 = Lefty1 binders on small-molecule microarrays, primary screen, biochemical, small-molecule microarray, 635/667 nm fluorescence (AID 1139); details: small-molecule microarray binding, fluorescence 635/667; higher = more signal
[8] = tested on: wheat germ agglutinin (Triticum aestivum), Alexa647-labelled; test: wheat germ agglutinin binders on compound microarrays, profiling panel, artefact control for SMM control-protein annotation, biochemical, small-molecule microarray, 635/667 nm fluorescence (AID 1140); details: WGA-A647 binding, 635 nm fluorescence, higher = more signal;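 further: score merges 667 nm feature emission with signal to noise over triplicate slides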
[9] = biological target: Luciferin 4-monooxygenase (Photinus pyralis) (UniProt P08659); test: firefly luciferase enzyme inhibitors, primary screen, biochemical, luminescence, purified enzyme, 2006 set (AID 1141); details: SteadyGlo luminescence, 30 min, higher = more signal, called active from +8 up or from −8 down;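 further: cell-free assay with purified firefly luciferase at 100 ng per well in PBS; test concentration not given here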
Sequence of Luciferin 4-monooxygenase (Photinus pyralis) (P08659 whole entry, looked up): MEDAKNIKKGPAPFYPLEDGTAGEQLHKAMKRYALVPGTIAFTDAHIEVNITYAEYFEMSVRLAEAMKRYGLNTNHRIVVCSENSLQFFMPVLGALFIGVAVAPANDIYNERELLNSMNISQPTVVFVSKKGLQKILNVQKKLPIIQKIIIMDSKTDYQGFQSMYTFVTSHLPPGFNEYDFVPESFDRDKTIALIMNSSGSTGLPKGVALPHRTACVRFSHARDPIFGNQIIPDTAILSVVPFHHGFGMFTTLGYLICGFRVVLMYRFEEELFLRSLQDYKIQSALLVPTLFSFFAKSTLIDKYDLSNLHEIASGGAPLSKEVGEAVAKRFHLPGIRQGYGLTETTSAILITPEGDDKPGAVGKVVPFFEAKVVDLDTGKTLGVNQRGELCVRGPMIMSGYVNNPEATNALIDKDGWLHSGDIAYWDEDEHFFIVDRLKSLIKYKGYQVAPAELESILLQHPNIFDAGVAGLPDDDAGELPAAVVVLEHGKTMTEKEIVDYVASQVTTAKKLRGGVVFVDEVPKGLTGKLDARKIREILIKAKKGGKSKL

[10] = tested on: Wnt5a (protein binding on small-molecule microarray); test: Wnt5a binders on small-molecule microarray, primary screen, biophysical, 635/667 nm fluorescence (AID 1142); details: 635 nm fluorescence, higher = more signal;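 further: fluorescence read at 667 nm with signal to noise per printed feature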
[11] = cell viability in Huh7 cells, primary screen, cytotoxicity control for HCV replication inhibitor project, CellTiter-Glo luminescence, basal, 48 h (AID 1143); details: Huh7 HCV replicon, higher = more signal, called active from +8 up or from −8 down;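 further: Huh7 hepatoma cells carrying a hepatitis C replication reporter with no stimulus; test concentration not given here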
[12] = P. aeruginosa biofilm formation inhibitors, primary screen, PAO1 strain, BacTiter-Glo luminescence, LB-PBS (AID 1144); details: 12 h, higher = more signal
[13] = CREB reporter modulators without forskolin, primary screen, cell-based, PC12, CRE-LacZ reporter, unstimulated (AID 1145); details: no forskolin, luminescence, 4.5 h, higher = more signal, called active from +8 up or from −8 down
[14] = CREB reporter modulators under forskolin, primary screen, cell-based, PC12, CRE-LacZ reporter, forskolin-stimulated (AID 1146); details: luminescence, 4.5 h, higher = more signal, called active from +8 up or from −8 down;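 further: PC12 cells with 6xCRE LacZ reporter stimulated by forskolin 10 µM; beta-galactosidase reporter signal reflecting CREB driven transcription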
[15] = biological target: Streptavidin (Streptomyces avidinii) (UniProt P22629); test: streptavidin binders on small-molecule microarray, primary screen, artefact control for SMM compound annotation, biophysical, 635/667 nm fluorescence (AID 1147); details: streptavidin binding, higher = more signal;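 further: signal reflects streptavidin binding to arrayed compounds as a control protein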
Sequence of Streptavidin (Streptomyces avidinii) (P22629 whole entry, looked up): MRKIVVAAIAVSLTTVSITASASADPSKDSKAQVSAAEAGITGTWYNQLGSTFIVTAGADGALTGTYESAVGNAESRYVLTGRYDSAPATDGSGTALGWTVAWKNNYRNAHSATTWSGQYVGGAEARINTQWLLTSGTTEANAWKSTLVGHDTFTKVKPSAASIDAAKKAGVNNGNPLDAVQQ

[16] = small-molecule binders of probe aInhba, primary screen, biochemical, small-molecule microarray, 635/667 nm fluorescence (AID 1148); details: higher = more signal;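 further: score merges 667nm spot fluorescence with signal-to-noise for antibody binding to printed compounds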
Torsin-1A (Homo sapiens) [17] = biological target: Torsin-1A (Homo sapiens) (UniProt O14656); test: torsin A binders from cell lysate, primary screen, small-molecule microarray, wild-type, 635/667 nm (AID 1149); details: COS7 hTOR1A-WT lysate, 635 nm fluorescence, higher = more signal
Sequence of Torsin-1A (Homo sapiens) (O14656 whole entry, looked up): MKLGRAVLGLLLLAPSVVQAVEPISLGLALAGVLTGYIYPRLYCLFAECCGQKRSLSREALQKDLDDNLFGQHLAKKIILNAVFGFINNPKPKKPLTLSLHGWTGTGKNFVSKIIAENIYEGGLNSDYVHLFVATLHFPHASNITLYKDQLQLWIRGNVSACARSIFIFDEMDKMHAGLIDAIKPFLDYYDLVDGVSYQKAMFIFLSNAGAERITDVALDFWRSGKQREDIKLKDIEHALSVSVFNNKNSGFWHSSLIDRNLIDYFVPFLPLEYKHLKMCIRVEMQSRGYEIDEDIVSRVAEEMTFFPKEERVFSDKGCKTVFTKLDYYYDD

Torsin-1A (Homo sapiens) [18] = biological target: Torsin-1A (Homo sapiens) (UniProt O14656); test: small-molecule binders of mutant TOR1A in lysate, primary screen, cell lysate, small-molecule microarray, COS7 lysate, 635/667 nm fluorescence (AID 1150); details: COS7 hTOR1A mutant lysate, 635 nm fluorescence, higher = more signal;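 further: score pools 667 nm emission and signal to noise measuring lysate protein binding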
[19] = tested on: Sonic hedgehog protein (Shh); test: small-molecule binders of Shh protein, primary screen, biochemical, small-molecule microarray, 635/667 nm fluorescence (AID 1151); details: small-molecule microarray binding, 635 nm fluorescence; higher = more signal;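 further: Shh protein binding to compounds spotted on small-molecule microarray slides; score combines spot fluorescence intensity with signal-to-noise across triplicate slides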

Work on Cc1ccc(S[C@]2(C(=O)NC(C)C)CC(=O)N(Cc3ccccc3Cl)[C@@H]2c2ccc(CO)cc2I)cc1 yielded a composite z-score [1] of 3.21, a composite z-score [2] of 0.164 and a composite z-score [3] of -0.0745. The composite z-score [4] was 0.628, the composite z-score [5] was 0.237 and the composite z-score [6] was -0.934. For the same molecule, the z-score [7] was 0.905, the composite z-score (Lefty1) was -0.658 and the composite z-score [8] was 0.648. For the same molecule, the z-score [9] was -0.102 (inactive), the composite z-score [10] was -0.615 and the z-score [11] was -2.03 (inactive). For the same molecule, the z-score [12] was 0.248 (inactive), the z-score [13] was -0.374 (inactive) and the z-score [14] was 2.53 (inactive). It also gave a composite z-score [15] of -0.265, a composite z-score [16] of -0.224 and a composite z-score (Torsin-1A (Homo sapiens) [17]) of -1.85. For the same molecule, the composite z-score (Torsin-1A (Homo sapiens) [18]) was -1.25 and the composite z-score [19] was -0.008.

C=C(COC)/C(=C/C[C@@H](OC(C)=O)c1ccc(OCCO)cc1)c1cc(C(=O)OC)ccc1OC gave a composite z-score [1] of 0.531, a composite z-score [2] of 1.21 and a composite z-score [3] of 0.481. It also gave a composite z-score [4] of -0.367, a composite z-score [5] of 1.25 and a composite z-score [6] of 1.5. The z-score [7] was 0.371, the composite z-score (Lefty1) was 1.19 and the composite z-score [8] was 0.195. The z-score [9] was -0.371 (inactive), the composite z-score [10] was 0.969 and the z-score [11] was -0.21 (inactive). For the same molecule, the z-score [12] was -0.201 (inactive), the z-score [13] was 1.82 (inactive) and the z-score [14] was 1.96 (inactive). For the same molecule, the composite z-score [15] was -0.0154, the composite z-score [16] was 0.0154 and the composite z-score (Torsin-1A (Homo sapiens) [17]) was 0.518. For the same molecule, the composite z-score (Torsin-1A (Homo sapiens) [18]) was 0.672 and the composite z-score [19] was 1.57.

CCOC(=O)C[C@H]1[C@H](OC(=O)c2cc3ccccc3oc2=O)[C@@H](NC(=O)Cc2ccc(OC)cc2)c2cc(OCCCO)ccc2N1C(=O)c1ccccc1 showed a composite z-score [1] of -0.0228, a composite z-score [2] of 0.376 and a composite z-score [3] of -0.0962. It also gave a composite z-score [4] of 0.367, a composite z-score [5] of 0.371 and a composite z-score [6] of 0.382. It also gave a z-score [7] of -1.01, a composite z-score (Lefty1) of 0.248 and a composite z-score [8] of 0.318. For the same molecule, the z-score [9] was 0.589 (inactive), the composite z-score [10] was 0.0687 and the z-score [11] was -3.21 (inactive). For the same molecule, the z-score [12] was -0.797 (inactive), the z-score [13] was 4.1 (inactive) and the z-score [14] was -0.27 (inactive). The composite z-score [15] was 0.308, the composite z-score [16] was 0.0713 and the composite z-score (Torsin-1A (Homo sapiens) [17]) was 0.388. The composite z-score (Torsin-1A (Homo sapiens) [18]) was 0.804 and the composite z-score [19] was 0.189.

For C[N+](C)(C)CCCC[C@@H]1NC(=O)[C@@H]2C[C@H](C(=O)NCCCCCN)[C@H](c3cccc(OCCO)c3)N2C1=O, the composite z-score [1] was 0.758, the composite z-score [2] was 0.935 and the composite z-score [3] was 0.103. The composite z-score [4] was 0.978, the composite z-score [5] was 0.597 and the composite z-score [6] was 0.175. The z-score [7] was 0.809, the composite z-score (Lefty1) was 0.161 and the composite z-score [8] was 1.07. The z-score [9] was -1.25 (inactive), the composite z-score [10] was -0.0878 and the z-score [11] was 0.288 (inactive). The z-score [12] was -0.165 (inactive), the z-score [13] was 0.7 (inactive) and the z-score [14] was 0.508 (inactive). For the same molecule, the composite z-score [15] was 1.19, the composite z-score [16] was -0.117 and the composite z-score (Torsin-1A (Homo sapiens) [17]) was 0.345. It also gave a composite z-score (Torsin-1A (Homo sapiens) [18]) of -0.149 and a composite z-score [19] of -0.125.

Molecule COCCCN1C(=O)[C@@]2(c3ccc([N+](=O)[O-])cc3)CC(=O)N(C3CCCCC3)[C@@H]2c2ccc(CO)cc21 has a composite z-score [1] of 0.245, a composite z-score [2] of -0.62 and a composite z-score [3] of -0.101. The composite z-score [4] was -0.538, the composite z-score [5] was 1.14 and the composite z-score [6] was 0.594. For the same molecule, the z-score [7] was -0.39, the composite z-score (Lefty1) was 0.655 and the composite z-score [8] was -0.0848. For the same molecule, the z-score [9] was -0.302 (inactive), the composite z-score [10] was -0.0976 and the z-score [11] was -0.253 (inactive). For the same molecule, the z-score [12] was 0.0798 (inactive), the z-score [13] was -0.761 (inactive) and the z-score [14] was -0.593 (inactive). For the same molecule, the composite z-score [15] was -0.226, the composite z-score [16] was -0.214 and the composite z-score (Torsin-1A (Homo sapiens) [17]) was 0.0116. The composite z-score (Torsin-1A (Homo sapiens) [18]) was -0.289 and the composite z-score [19] was 1.41.

O=C1O[C@H](c2ccccc2)[C@H](c2ccccc2)N2[C@H]1[C@@H](C(=O)N1CCN(c3ncccn3)CC1)[C@]1(C(=O)Nc3ccc(C#CC4=CCCCC4)cc31)[C@H]2c1ccc(O)cc1 showed a composite z-score [1] of 0.896, a composite z-score [2] of 1.21 and a composite z-score [3] of 0.0908. It also gave a composite z-score [4] of 0.756, a composite z-score [5] of 0.792 and a composite z-score [6] of 0.357. For the same molecule, the z-score [7] was -0.48, the composite z-score (Lefty1) was 0.497 and the composite z-score [8] was 0.605. For the same molecule, the z-score [9] was -0.0055 (inactive), the composite z-score [10] was -0.019 and the z-score [11] was -2.01 (inactive). The z-score [12] was -0.134 (inactive), the z-score [13] was 0.155 (inactive) and the z-score [14] was -0.196 (inactive). It also gave a composite z-score [15] of 1.08, a composite z-score [16] of -0.0448 and a composite z-score (Torsin-1A (Homo sapiens) [17]) of 0.268. It also gave a composite z-score (Torsin-1A (Homo sapiens) [18]) of 0.839 and a composite z-score [19] of 1.13.

With CCCCCN1CC=CC23O[C@@H]4/C=C\CCCOC(=O)C4[C@H]2C(=O)N(C(CO)C(C)C)[C@@H]3C1=O (stereo not given in full) the composite z-score [1] was -0.208, the composite z-score [2] was -0.376 and the composite z-score [3] was -0.295. It also gave a composite z-score [4] of -0.796, a composite z-score [5] of 0.0945 and a composite z-score [6] of -0.603. For the same molecule, the z-score [7] was -0.46, the composite z-score (Lefty1) was 0.418 and the composite z-score [8] was 0.869. The z-score [9] was 0.451 (inactive), the composite z-score [10] was 0.175 and the z-score [11] was -0.0623 (inactive). For the same molecule, the z-score [12] was -1.6 (inactive), the z-score [13] was -0.899 (inactive) and the z-score [14] was 0.373 (inactive). The composite z-score [15] was -0.739, the composite z-score [16] was -0.128 and the composite z-score (Torsin-1A (Homo sapiens) [17]) was -0.731. The composite z-score (Torsin-1A (Homo sapiens) [18]) was -0.436 and the composite z-score [19] was 0.976.
